Compound activity deposited in PubChem BioAssay by National Center for Advancing Translational Sciences (NCATS).
Most compounds without a hit are left out; they make up all but 3.8% or so of the library.
VDR inhibitor: blocks the human vitamin D receptor; VDR-SRC2-3 peptide fluorescence polarization, 2 h; Potency, µM, without a hit: max response, negative = inhibition, hits mostly inhibitors; 400,000 compounds, 0.93% hits; AID 504847
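Compounds are added to VDR with labelled SRC2-3 coactivator peptide and held 2 h at room temperature. Inhibition of the VDR–peptide interaction is then read as a change in fluorescence polarization.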
Sfp PPTase inh: inhibitors of Bacillus subtilis Sfp phosphopantetheinyl transferase | Q9F4F7 | Biochemical Sfp PPTase activity, qHTS | Potency, µM, for the others: largest response in the series, negative = inhibition, most hits filed as inhibitors | AID 1490 | 310,000 compounds, 3.5% hits;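 further: the enzyme is Sfp with the accession as filed and its product quenches rhodamine fluorescence; 0% = enzyme reaction without inhibitor and -100% = no enzyme wells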
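Fluorescence-quenching assay with 15 nM Sfp, 5 uM rhodamine-CoA and 12.5 uM BHQ-2-labelled ybbR peptide in pH 7.6 Hepes/MgCl2 buffer. Enzyme was pre-incubated with compound for 15 min at room temperature. Rate was taken from the 30-min fluorescence change (525/598 nm).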
TrxR1 substrate: rat thioredoxin reductase 1 substrate activity | AID 588456 | O89049 | 390,000 compounds, 0.01% hits | Potency, µM (highest dose often 114 µM), inactives show top-dose activity change, negative = substrate turnover | purified TrxR1 substrate turnover, NADPH consumption readout; further: nearly all actives have a fitted effect of over 50% in size
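Rat TrxR1, dispensed at 90 nM, was prereduced with 400 uM NADPH (final) for 5 min at ~22 deg C, then incubated with compound 15 min before 400 uM selenite. A first-read NADPH fluorescence drop versus no-compound background flagged substrates.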
rTrxR1 inhibitor: rat TrxR1 inhibition | 390,000 compounds, 1% hits | AID 588453 | recombinant rTrxR1, NADPH fluorescence consumption, selenite substrate | O89049 | Potency, µM (top dose mostly 114 µM), inactives show top-dose activity change, negative = inhibition, hits mostly inhibitors; further: nearly all actives have a fitted effect of over 65% in size
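Rat TrxR1 (90 nM in the dispensed reagent) was pre-reduced with 400 uM NADPH for 5 min at room temperature, then incubated with compound for 15 min. After 400 uM selenite was added, NADPH fluorescence (Ex 340/Em 450 nm) was followed for 8 min.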
GLS inhibitor: blocks human kidney-isoform glutaminase activity | O94925 | GLS enzymatic activity, qHTS titration | Potency, µM (doses to about 45.5 µM), inactives show top-dose activity change, negative = inhibition, usual class: inhibitors | 410,000 compounds, 0.21% hits | AID 624170
Target sequence (O94925 whole entry, looked up, canonical isoform): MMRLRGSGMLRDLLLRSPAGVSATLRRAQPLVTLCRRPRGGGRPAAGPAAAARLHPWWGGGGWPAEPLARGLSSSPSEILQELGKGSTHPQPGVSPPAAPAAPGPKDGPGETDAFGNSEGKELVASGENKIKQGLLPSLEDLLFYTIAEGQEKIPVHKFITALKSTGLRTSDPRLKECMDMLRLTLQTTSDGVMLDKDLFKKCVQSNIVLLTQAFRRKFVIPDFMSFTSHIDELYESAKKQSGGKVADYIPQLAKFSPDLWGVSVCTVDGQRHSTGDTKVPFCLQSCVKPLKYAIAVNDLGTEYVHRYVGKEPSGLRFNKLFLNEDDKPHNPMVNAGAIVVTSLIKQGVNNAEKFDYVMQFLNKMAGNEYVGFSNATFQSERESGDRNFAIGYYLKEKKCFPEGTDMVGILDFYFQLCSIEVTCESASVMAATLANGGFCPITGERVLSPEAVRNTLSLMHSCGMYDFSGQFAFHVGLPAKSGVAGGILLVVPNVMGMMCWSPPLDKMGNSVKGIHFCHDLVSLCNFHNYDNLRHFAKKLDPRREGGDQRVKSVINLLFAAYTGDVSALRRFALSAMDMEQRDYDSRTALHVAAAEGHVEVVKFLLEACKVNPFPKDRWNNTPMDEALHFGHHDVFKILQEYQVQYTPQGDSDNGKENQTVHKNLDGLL
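Assay buffer: 45 mM KH2PO4 pH 8.2, 0.02% Tween-20. hKGA acts on L-glutamine (1 mM solution added); product glutamate is reported by an oxidase/peroxidase Amplex Red coupling, with fluorescence taken at baseline and 30 min.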
GCN5L2 inh: GCN5L2 (KAT2A) acetyltransferase inhibition; GCN5L2 HAT assay, ThioGlo1 CoA-SH fluorescence; Potency, µM (top dose mostly 58.9 µM), for inactives: at the top dose activity change, negative = inhibition, most hits filed as inhibitors; 390,000 compounds, 0.21% hits; Q92830
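GCN5L2 (20nM final) in 50mM HEPES, 0.1mM EDTA pH 7.5, 0.01% Tween-20 was preincubated 15 min at room temperature with compound, then given ThioGlo1 (50uM), H3(1-25) peptide (75uM) and acetyl-CoA (70uM); CoA-thiol fluorescence (Ex340/Em540) was read at 0 and 20 min.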
An asterisk follows results filed as active; ? = inconclusive; · = no result given; [ ] = dose if it differs, or a comment. The call rests on the fitted dose curve; in most records, active means well fitted curve in the direction sought with a large enough effect; inconclusive means small, poorly fitted or top-dose-only effect, or another doubt; inactive means no such curve, though single readings can be large; an effect the other way counts as inactive or inconclusive. Unless noted, on the % scale 0 is the no-effect control and ±100 the full control effect; potency means the concentration at half of the fitted maximal effect.

SMILES | VDR inhibitor | Sfp PPTase inh | TrxR1 substrate | rTrxR1 inhibitor | GLS inhibitor | GCN5L2 inh
N#C/C(=C\c1ccccc1C(F)(F)F)C(=O)Nc1ccccc1 | ? | 20% | 8% | 17% | 2% | -2%
Cc1cccc(C(=O)NN2S(=O)(=O)c3ccccc3S2(=O)=O)c1 | 6% | 50µM* | 6% | 16% | 1% | -3%
C/C=C1\COC(C(=O)NC)(C(F)(F)F)C=C1C=C1CCCCC1 (stereo not drawn) | ? | -7% | 0% | 1.4µM* | · | ·
CC1CCN(C(=S)c2cn(Cc3cccc(F)c3)c3ccccc23)CC1 | 2% | -5% | -5% | 5% | -3% | -2%
CN(C)/C=N/c1nc(Sc2ccc(C(F)(F)F)cc2[N+](=O)[O-])n[nH]1 | -2% | 13% | -10%[57.1 µM] | -5%[57.1 µM] | 1% | -8%
Cc1ccc(C2=NN(C(=O)CCC(=O)O)C(c3cn(-c4ccccc4)nc3-c3ccc(C)cc3)C2)cc1 (stereo not drawn) | 60% | 89µM* | -4% | -18% | ? | ?
CCCCCCCCCCCCCCCC(=O)OCC(O)C1OC(=O)C(O)=C1O (stereo not drawn) | 5µM* | ? | · | · | 5% | 8.9µM*
O=c1cc(O)n(-c2ccccc2F)c(=S)[nH]1 | -25% | 50µM* | 3%[57.1 µM] | ? | 1% | -1%
Cc1ccccc1NC(=O)NCCN1C(=O)C2C3C=CC(C3)C2C1=O (stereo not drawn) | -2% | 7% | 9%[57.1 µM] | -3%[57.1 µM] | 1% | 0%
COc1ccc(C(=O)Oc2ccc(C(c3c(C)[nH][nH]c3=O)c3c(C)[nH][nH]c3=O)cc2OC)cc1 | ? | · | 2%[0.457 µM] | -4% | 3% | 0%
CCN(CCN(C)Cl)/[N+]([O-])=N/Oc1ccc([N+](=O)[O-])cc1[N+](=O)[O-] | · | · | -3% | 10µM* | · | ·
CCCCc1ccc(NC(=O)Nc2cc(C)nn2C)cc1 | 1% | 6% | 2%[57.1 µM] | 0%[57.1 µM] | 0% | -3%
Oc1ccc(/C=N/Nc2ccc3ccccc3c2)c(O)c1 | ? | 50µM* | 6%[57.1 µM] | 11%[57.1 µM] | ? | -9%
O=C1OC[C@@H]2CCCN2C(=O)[C@@H](CC(=O)N(CCO)Cc2ccccc2)C/C=C\CC[C@H]1Cc1ccc(F)cc1 | 8% | · | 8%[57.1 µM] | 17%[57.1 µM] | 3% | -2%
CCCCOc1ccc(C(=O)CCN2CCOCC2)cc1 | 32µM* | ? | 3%[57.1 µM] | 3.5µM* | 7% | -10%
CC1CCc2c(sc3[nH]c(=S)n(C)c(=O)c23)C1 (stereo not drawn) | ? | 79µM* | 0% | -17% | ? | -25%
Oc1ccccc1Nc1nc(NCc2ccccc2)c2ccccc2n1 | -3% | 28µM* | -7% | 13%[57.1 µM] | ? | -6%
CC(=O)Nc1ccc(N/C(=N\S(=O)(=O)c2ccccc2)c2ccccc2)cc1 | -7% | 11% | -12% | -14% | 0% | -20%
COc1ccc(C)cc1NC(=O)c1cc2ccccc2cc1OCC(=O)NCc1ccco1 | 3% | ? | 18% | -2% | -20% | -8%
COc1ccc(CNC[C@@H](CCCCN(C)Cc2ccc(OC)cc2)N2C[C@H](c3ccccc3)N(CCc3ccc(Cl)c(Cl)c3)C(=O)C2=O)cc1 | -9% | 28µM* | 4% | -10% | -4% | -6%
Cc1ccc(-c2cnc(C3CC3)o2)cc1S(=O)(=O)Nc1ccc(F)cc1Cl | -7% | · | 0%[57.1 µM] | 4%[57.1 µM] | -3% | -1%
Cc1ccccc1C(=O)NC(=S)Nc1ccccc1C(F)(F)F | 15% | -6% | 16%[57.1 µM] | -31%[57.1 µM] | 4% | 3%
Cc1cc(C)cc(NC(=O)Cn2nnc(C(=O)NCc3ccc(F)cc3)c2N)c1 | 20µM* | -17% | -3% | 31% | ? | -8%
CS(=O)(=O)c1ccc(C(=O)OCC(=O)NC2CCS(=O)(=O)C2)cc1[N+](=O)[O-] (stereo not drawn) | -3% | 18% | 4% | 7.9µM* | 1% | -1%
COc1ccc(C2N(c3ccc(OC)cc3)C(=S)N3CCCN23)cc1 (stereo not drawn) | -15% | 5% | 6% | 7% | 7% | -1%
SMILES | VDR inhibitor | Sfp PPTase inh | TrxR1 substrate | rTrxR1 inhibitor | GLS inhibitor | GCN5L2 inh
CSc1nc2c(c(=O)n1C)SC(C)C2 (stereo not drawn) | -6% | 50µM* | 2%[57.1 µM] | 1%[57.1 µM] | 1% | -7%
CC1=C(/C=C/C(C)=C/C=C/C(C)=C/C=C/C=C(C)/C=C/C=C(C)/C=C/C(=O)[C@]2(C)CC(O)CC2(C)C)C(C)(C)CC(O)C1 (stereo partly drawn) | 2% | 11% | · | · | · | 7%
Cc1nc(NS(=O)(=O)c2ccccc2)sc1NC(=O)OC(C)C | 7% | 50µM* | -3% | -8% | ? | ?
CC(C)Oc1cc(F)ccc1-c1cc(C(=O)Nc2ccccc2)[nH]n1 | · | · | · | · | 7% | ·
CN(Cc1ccccc1)/[N+]([O-])=N/Oc1ccc([N+](=O)[O-])cc1[N+](=O)[O-] | · | · | -4% | 2.8µM* | · | ·
Cc1cc(C)c2nc(N3CCCN(C(=O)c4ccco4)CC3)c(C#N)cc2c1 | 79µM* | 45µM* | 23% | 10µM* | · | -12%
CCCCC(=O)Nc1ccc2c(c1)nc1n2CCN(CCOC)C1 | 5% | 10% | 36% | -13% | -3% | -6%
CC1(C)Cc2c(c(-c3ccco3)nc3sc4c(NCCN5CCOCC5)ncnc4c23)CO1 | 6% | -4% | 22%[57.1 µM] | -21%[57.1 µM] | 16% | -16%
Cc1ccc(/C=N\NC(=O)c2csnn2)cc1 | -8% | 10µM* | -9% | 17%[57.1 µM] | -25% | -3%
Cc1cccn2c(=O)c3cc(C(=O)NCc4ccco4)c(=N)n(CCc4ccccc4)c3nc12 | 4% | 89µM* | 69% | 30% | -9% | -9%
CCOC(=O)N1CCC(NC(=O)c2cc(S(=O)(=O)NCCc3ccccc3)ccc2F)CC1 | -3% | 3% | -8% | -10% | -6% | -4%
CC[C@]12c3[nH]c4cc(CCC(=O)N(C)C)ccc4c3CCN1C(=O)[C@@H](CC(=O)NCc1ccc(OC)c(OC)c1)C[C@@H]2C(=O)N1CCN(C(=O)c2ccco2)CC1 | -19% | · | 2% | 2% | 0% | -8%
CCn1c(CSc2nc(C)cc(C)n2)nnc1SCC(=O)Nc1nc(-c2ccccc2)cs1 | -14% | 4% | -8% | 0% | 2% | 3%
Cc1ccccc1-c1cc(C(=O)Nc2sc(C)c(C)c2C(N)=O)c2ccccc2n1 | -1% | 50µM* | -10% | -19% | 9% | -12%
COc1ccc(-n2c(=S)[nH]c3ccccc3c2=S)cc1 | 33% | 12% | -4% | -9% | 2% | -23%
Cc1ccc(C(=O)N(Cc2nnc(-c3ccccc3Cl)o2)C2CC2)o1 | · | · | · | · | -2% | ·
CCc1ccc2nc(N(CCCN(C)C)C(=O)c3ccc(S(=O)(=O)N4CCCc5ccccc54)cc3)sc2c1 | -23% | 35µM* | -6%[57.1 µM] | 14%[57.1 µM] | -1% | -4%
CCOC(=O)c1c(NC(=S)Nc2ccc(F)cc2)sc2c1CCC2 | -10% | -6% | -1% | -17% | -1% | -4%[0.501 µM]
Cc1ccc(-c2c(C(=O)N/N=C/c3ccc(C)o3)nnn2-c2nonc2N)cc1 | -17% | 50µM* | -4% | 22% | 9% | 4%
CC(=O)Nc1nonc1-c1nnc(SCc2ccc(F)cc2Cl)n1C | 6% | · | 6% | 8% | 5% | -2%
Cc1ccc(S(=O)(=O)N2CCN(C(=O)CN3CCc4ccccc4C3)CC2)cc1 | 7% | 45µM* | 6% | 2% | 1% | -1%
COc1cccc(C=C(C#N)C(=O)c2ccccc2)c1 | · | · | · | · | 21% | ·
